Hits are enriched below; roughly 7.4% of the tested compounds scored in any of these assays.
HEK cytotox = Cytotoxic Profiling in HEK 293 Cell Line of Diverse Libraries Using Quantitative High-Throughput Screening; HEK 293 viability, ATP luminescence (CellTiter-Glo), 48-72 h; Potency, µM (series often up to 115 µM), for inactives: top-dose activity change, negative = cytotoxicity, most hits filed as inhibitors; 94,000 tested, 6.6% active; note: nearly all actives have a fitted effect of over 60% in size
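Pintool-delivered compounds were incubated with HEK 293 cells (250 cells/well) at 37 degree Celsius for 48 or 72 hr. ATP-dependent luminescence (CellTiter-Glo) then reported remaining viable cells.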
SNCA viab count = GF-AFC viability counterscreen for inhibitors of alpha-synuclein gene (SNCA) expression | HEK-293-SNCA-luc viability, GF-AFC fluorescence, 24 h | Potency, µM (top dose mostly 57.1 µM), inactives show at the highest dose activity change, negative = cytotoxicity, usual class: cytotoxic | 150,000 tested, 0.12% active | AID 1671193, 2021;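 note: 0% = DMSO-treated cells and -100% = medium-only wells without cells; nearly all actives have a fitted effect of over 30% in size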
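HEK-293-SNCA-luc cells (1500/well) plated 24 h, then exposed 24 h to a dilution series; GF-AFC added 30 min at 37C, fluorescence 405/540 nm; normalised to medium-only and DMSO wells, Hill fit.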
SNCA expr inhib = Primary qHTS assay for inhibitors of alpha-synuclein gene (SNCA) expression; 140,000 tested, 0.17% active; Potency, µM (series often up to 57.2 µM), for inactives: at the highest dose activity change, negative = inhibition, actives largely listed as inhibitors; HEK-293 SNCA-luciferase knock-in, luminescence, 24 h; AID 1671194, 2021;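 note: plate controls were DMSO cells for no effect and cell-free wells for full effect; nearly all actives have a fitted effect of over 45% in size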
hNpr1 antagonist = Natriuretic polypeptide receptor (hNpr1) antagonism - Primary qHTS. Atrial natriuretic peptide receptor 1 (Homo sapiens), P16066. AID 1347048, 2019. HEK293 hNpr1 GloSensor cGMP, ANP-stimulated luminescence. Potency, µM (highest dose often 46.3 µM), for inactives: top-dose activity change, negative = inhibition, hits mostly inhibitors. 76,000 tested, 1.6% active; calls by dose curve; note: nearly all actives have a fitted effect of over 60% in size
Target sequence (P16066 whole entry, looked up): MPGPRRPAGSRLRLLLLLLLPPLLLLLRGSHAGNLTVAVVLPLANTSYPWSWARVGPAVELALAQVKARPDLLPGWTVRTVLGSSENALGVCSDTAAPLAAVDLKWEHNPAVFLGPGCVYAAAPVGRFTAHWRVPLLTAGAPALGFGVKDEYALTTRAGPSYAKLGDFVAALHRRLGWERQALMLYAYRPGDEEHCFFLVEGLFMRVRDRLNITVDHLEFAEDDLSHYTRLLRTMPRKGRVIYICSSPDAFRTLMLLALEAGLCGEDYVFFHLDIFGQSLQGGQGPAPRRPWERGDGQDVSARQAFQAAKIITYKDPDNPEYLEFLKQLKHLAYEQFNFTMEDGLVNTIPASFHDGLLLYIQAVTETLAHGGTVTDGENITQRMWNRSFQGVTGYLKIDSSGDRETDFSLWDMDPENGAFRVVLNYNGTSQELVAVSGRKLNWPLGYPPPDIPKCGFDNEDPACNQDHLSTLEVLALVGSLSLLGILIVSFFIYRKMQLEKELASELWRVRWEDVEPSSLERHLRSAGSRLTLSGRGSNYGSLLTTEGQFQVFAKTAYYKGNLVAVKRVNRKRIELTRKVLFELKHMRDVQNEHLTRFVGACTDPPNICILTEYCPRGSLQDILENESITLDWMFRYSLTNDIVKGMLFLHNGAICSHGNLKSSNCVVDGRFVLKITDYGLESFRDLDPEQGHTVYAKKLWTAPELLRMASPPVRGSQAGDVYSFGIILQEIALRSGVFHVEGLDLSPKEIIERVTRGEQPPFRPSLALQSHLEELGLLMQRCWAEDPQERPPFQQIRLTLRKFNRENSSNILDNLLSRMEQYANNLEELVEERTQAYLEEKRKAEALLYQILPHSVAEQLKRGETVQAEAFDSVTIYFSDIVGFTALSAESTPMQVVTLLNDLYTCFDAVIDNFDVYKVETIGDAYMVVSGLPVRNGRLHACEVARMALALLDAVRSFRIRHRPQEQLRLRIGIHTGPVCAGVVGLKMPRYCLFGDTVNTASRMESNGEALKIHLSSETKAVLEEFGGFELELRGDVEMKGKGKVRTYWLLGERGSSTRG
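HEK293 cells stably expressing human Npr1 and cGMP GloSensor pGS-40F, loaded 2 h with 2% GloSensor reagent, given compound 30 min at room temperature. Luminescence read before and 20 min after 0.1 nM hNppA.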
Luciferase inh = Firefly luciferase inhibition profiling of diverse chemical library using quantitative high-throughput screening. Luciferin 4-monooxygenase (Photinus pyralis), P08659. purified P. pyralis luciferase, luminescence, biochemical. Potency, µM (titrated, usually from 115 µM), hits mostly inhibitors. 76,000 tested, 2.5% active; note: nearly all actives have a fitted effect of over 65% in size
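FLuc 10nM, D-luciferin 10uM, ATP 10uM, Mg acetate 10mM, Tris acetate pH 7.5, Tween/BSA; cpd qHTS; enzyme added last; CCD luminescence.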
NIH3T3 tox = Cytotoxic Profiling in NIH 3T3 Cell Line of Diverse Libraries Using Quantitative High-Throughput Screening; NIH 3T3 viability, CellTiter-Glo ATP luminescence, 48-72 h; Potency, µM (doses to about 96.7 µM), for the others: top-dose activity change, negative = cytotoxicity, usual class: inhibitors; 94,000 tested, 4.3% active; AID 1345082, 2018; note: nearly all actives have a fitted effect of over 55% in size
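Cells were seeded at 400 per well, treated with pin-transferred compound, and kept 48 or 72 hr at 37 °C before CellTiter-Glo addition and luminescence imaging of cellular ATP.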
* marks the source's active call; other numbers are inactive results; i = inactive; ? = inconclusive; · = not tested or not shown; [ ] = another dose, or the depositor's remark. Unless noted, calls come from the whole dose curve; as a rule, active = well fitted curve in the direction sought with a large enough effect; inconclusive = small, poorly fitted or top-dose-only effect, or another doubt; inactive = no such curve, though single readings can be large; an effect the other way counts as inactive or inconclusive. Unless noted, % is set by controls: 0 for no effect and ±100 for the full control effect; potency is the fitted concentration of half-maximal effect.

SMILES | HEK cytotox | SNCA viab count | SNCA expr inhib | hNpr1 antagonist | Luciferase inh | NIH3T3 tox
CCN1Cc2cc(OC)ccc2N(C(C)=O)CCC1=O | -10% | · | · | · | · | ?
COc1cccc(C(=O)NC2CCCN(c3ccnc4ccnn34)C2)c1 (stereo unspecified) | ? | -27% | ? | · | · | ?
Cc1nn2c(c1-c1ccccc1C(C)C)N(Cc1ccc3c(c1)CCO3)CCC2 | 35µM* | ? | ? | -21%[70.6 µM] | i | 28µM*
COc1ccc2nc(C[C@@H]3C[C@@H](C(C)C)[C@H](CNCc4ccccn4)C=C3C)[nH]c2c1 | 79µM* | ? | ? | -25%[70.6 µM] | i | ?
Cc1nc(C2CC(O)C2)cc(N2CCN(C(=O)c3cccs3)CC2)n1 (stereo unspecified) | -17% | 2% | 75% | 3% | i | -27%
CN(C(=O)C1CC1)C1CCCc2ccccc21 (stereo unspecified) | ? | 6%[87.6 µM] | -1%[87.6 µM] | 0%[70.6 µM] | i | ?
Cn1ncc2c(C(=O)NCc3ccccc3F)cc(-c3ccccc3C(F)(F)F)nc21 | 40µM* | · | · | · | · | ?
O=C(NCc1ccc(Cl)cc1)c1nc2sccn2c1-c1ccc(C(F)(F)F)cc1 | ? | -8% | -29% | · | · | ?
COc1cccc(-c2cccc(C(=O)N3CCN(C(=O)c4ccc(Cl)nc4)CC3)c2)c1 | ? | 6%[12.5 µM] | 20% | · | · | -23%
O=C(NCc1ccccc1F)C1CCN(C(=O)c2ncn3c2COC(c2ccc(F)cc2)C3)CC1 (stereo unspecified) | 4% | 2% | 4% | 0% | ? | 4%
COc1ccc(Cn2c(=O)c(C(=O)NCCc3ccc(Cl)cc3)nc3cccnc32)cc1 | -1% | -24% | -25% | · | · | -14%
CC(C)Cc1cc(CNC(=O)Nc2nnc(C(C)(C)C)s2)on1 | 45µM* | 4% | 2% | -22% | i | ?
COc1ccc(C(=O)NC2CCCN(c3cc(-c4ccccc4)[nH]n3)C2)cc1 (stereo unspecified) | ? | -6% | 56% | 0% | 25µM* | ?
O=C(NCc1ccccc1)c1ccccc1OC1CN(Cc2cccc(F)c2F)C1 | ? | ? | -27% | · | · | 20µM*
COC(=O)[C@@H]1Cc2ncn(Cc3ccc(Cl)cc3)c2CN1Cc1cccs1 | ? | -13%[87.6 µM] | -22%[87.6 µM] | ? | i | 89µM*
Cc1ccc(C(=O)N(CC(C)C)CC2CN(C(=O)c3ccc(Cl)c(Cl)c3)CCO2)cc1 (stereo unspecified) | 45µM* | ? | -8% | -13% | i | ?
O=C(c1cc(-c2cccc(C(F)(F)F)c2)c2nncn2n1)N1CCN(Cc2ccccc2)CC1 | ? | 0% | -16% | · | · | -11%
O=C(Nc1ccc(Cl)cc1)C1=NO[C@@H]2CN(c3ccccn3)C[C@H]12 | ? | -7%[87.6 µM] | -3%[87.6 µM] | 3%[70.6 µM] | i | -20%[138 µM]
Cc1nn2c(c1-c1ccccc1Oc1ccccc1)N(Cc1cccc(C(=O)O)c1)CCC2 | ? | -19%[87.6 µM] | ? | ? | ? | ?
COc1ccc(-n2c(=O)c3c(n2Cc2ccccc2)CN(C(=O)c2ccnn2C)CC3)cc1 | -5% | -5% | 21% | -2% | i | 35µM*
Cc1ccc(-c2cnc([C@@H]3COCCN3CC3CC3)[nH]2)cc1 | 63µM* | 0%[87.6 µM] | -20%[87.6 µM] | 3%[70.6 µM] | i | -19%[174 µM]
CCOC(=O)C1(Cc2cccc(OC)c2)CCCN(C(=O)CSc2ccncc2)C1 (stereo unspecified) | 28µM* | -11% | -2% | -3% | i | -12%
COc1ccc(-c2cc(-c3cccc(NC(C)=O)c3)cn3cncc23)cc1 | ? | -9%[87.6 µM] | -9%[87.6 µM] | -18%[70.6 µM] | ? | ?
O=C1CN([S+](=O)([O-])c2ccc(F)cc2)CC(O)CN1Cc1cccc(F)c1 (stereo unspecified) | -30% | · | · | · | · | ?
O=[S+]([O-])(NC1CCCN(c2ccc3nnc(C4CC4)n3n2)C1)c1cccc(C(F)(F)F)c1 (stereo unspecified) | ? | · | · | · | · | 5.6µM*
SMILES | HEK cytotox | SNCA viab count | SNCA expr inhib | hNpr1 antagonist | Luciferase inh | NIH3T3 tox
O=C1NC(C(=O)N2CCN(Cc3ccccc3)CC2)CN1Cc1ccccc1 (stereo unspecified) | i | 8% | -1% | 15% | i | 3%
Cc1ccc(C)c(-c2cc3c(=O)n(CCNC(=O)c4ccccc4)ccn3n2)c1 | ? | ? | ? | -13% | i | ?
O=C(Nc1ccccc1)N1CCC2(C1)C(=O)N(CCc1ccccc1)c1ccccc12 (stereo unspecified) | ? | -5% | -5% | 0% | i | ?
Cc1ccc(S(=O)(=O)N2CCCC(Cn3c(C)nc4cccnc43)C2)c(C)c1 (stereo unspecified) | ? | 6% | -10% | ? | i | ?
COc1ccc2c(c1)CCN=C2C[C@H]1CN(C(=O)C(C)(C)C)CC[C@H]1CC(=O)O | 112µM* | -1%[87.6 µM] | -16%[87.6 µM] | -10%[70.6 µM] | i | ?
Cc1ccccc1Nc1cc2c(nc1-c1ccccc1)nc(C(=O)NCCN(C)C)n2C | 40µM* | ? | -19%[87.6 µM] | 2%[70.6 µM] | i | 32µM*
O=C1CCC2(C(=O)NCCCN3CCCc4ccccc43)CCCC=C2N1C1CCCC1 (stereo unspecified) | ? | 3% | 7% | · | · | ?
CC1=C(C(=O)Nc2ccccc2)C(c2cc(C)ccc2C)N2C(CC(=O)N3CCCC3)=CSC2=N1 (stereo unspecified) | 32µM* | -12% | 0% | ? | i | ?
CC(NC(=O)C1CCN(c2nccc(Nc3ccccc3Cl)n2)CC1)c1ccc(F)cc1 (stereo unspecified) | 40µM* | -30% | ? | · | · | 32µM*
Cc1nc(CN2Cc3nc(OCc4ccc(F)cc4)ccc3OCC2=O)cs1 | 71µM* | -11%[87.6 µM] | ? | ? | i | ?
O=C1COc2ccc(-c3ccsc3)nc2CN1Cc1ccccc1F | 100µM* | -7%[87.6 µM] | 9%[87.6 µM] | 1%[70.6 µM] | i | ?
